# Compounds with a hit are over-represented: about 4.1% of the library has one in this group of screens.
# MBD2 inh: inhibitors of MBD2 binding to methylated DNA, primary screen, biochemical, TR-FRET, DNA-binding domain, human; Methyl-CpG-binding domain protein 2 (Homo sapiens), Q9UBB5; MBD2 binding to methylated oligonucleotide; inhibition, % at 4.4 µM; 370,000 compounds, 0.31% hits; in the data active means inhibition above about 13%
# PRMT1 inh: PRMT1 methyltransferase inhibitors, primary screen, biochemical, fluorescence polarization. 370,000 compounds, 1.3% hits. Protein arginine N-methyltransferase 1 (Homo sapiens), Q99873. AID 652257, 2013. inhibition, % at 2.79 µM. recombinant PRMT1, activity-based probe fluorescence polarization;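 active means inhibition above about 21% made by adding two undisclosed values, limit read from the data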
# rCAG binder: binders of r(CAG) RNA repeats, primary screen, biochemical, fluorescence; r(CAG) RNA repeat, TO-PRO-1 dye displacement fluorescence; inhibition, % at 3 µM; 370,000 compounds, 1.3% hits;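 active means inhibition above the plate cutoff, the mean of all test compounds on that plate plus 3 SD, cut at about 35% in these data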;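 further: 0% = DMSO alone and 100% = 100 µM mitoxantrone as full dye displacement; higher means more dye released from RNA so lower well fluorescence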
# LEDGF integ inh: blockers of LEDGF/p75-dependent integrase strand transfer – biochemical, TR-FRET, high throughput, primary screen. inhibition, % at 3.7 µM. 370,000 compounds, 0.64% hits. TR-FRET IN-LEDGF/p75 DNA integration, Eu/Cy5;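 active means inhibition above the screen-wide mean plus 3 SD, cut at about 13% in these data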;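 further: signal is the Cy5 over europium emission ratio at 671 and 618 nm; 0% = plate median of compound wells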
# UHRF1 MBD2 ctr: UHRF1 methylated DNA binding inhibitors, primary screen, counter-screen for MBD2 inhibitor project, biochemical, TR-FRET, human UHRF1, single concentration. 370,000 compounds, 0.75% hits. E3 ubiquitin-protein ligase UHRF1 (Homo sapiens), Q96T88. UHRF1 binding to methylated oligo. inhibition, % at 4.4 µM; in the data active means inhibition above about 21%;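 further: UHRF1 SRA domain binding a hemimethylated CpG hairpin DNA probe; 0% = median of test compound wells and 100% = reference inhibitor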
# ABHD5-PLIN5 inh: ABHD5-PLIN5 interaction inhibitors, primary screen, cell lysate, split luciferase complementation, luminescence; Split G. princeps luciferase complementation, 4 h; inhibition, % at 4 µM; 360,000 compounds, 0.78% hits;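 active means inhibition above the mean inhibition across every tested compound plus 3 SD, cut at about 22% in these data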;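 further: 0% = DMSO only wells and the 100% control is not disclosed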
# Target sequence (Q00G26 whole entry, looked up): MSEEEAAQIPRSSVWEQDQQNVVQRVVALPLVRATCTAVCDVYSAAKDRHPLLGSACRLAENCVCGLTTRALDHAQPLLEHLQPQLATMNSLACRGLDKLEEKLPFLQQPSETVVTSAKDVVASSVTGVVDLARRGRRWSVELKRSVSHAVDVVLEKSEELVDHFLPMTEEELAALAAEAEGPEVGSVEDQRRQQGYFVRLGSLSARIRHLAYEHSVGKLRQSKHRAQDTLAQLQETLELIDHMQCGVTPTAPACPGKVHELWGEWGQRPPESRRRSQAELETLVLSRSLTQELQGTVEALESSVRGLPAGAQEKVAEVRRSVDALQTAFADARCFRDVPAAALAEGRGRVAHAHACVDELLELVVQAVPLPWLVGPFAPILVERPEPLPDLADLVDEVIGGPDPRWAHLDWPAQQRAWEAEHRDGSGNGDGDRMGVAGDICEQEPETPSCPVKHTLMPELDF
# Target sequence (Q8WTS1 whole entry, looked up): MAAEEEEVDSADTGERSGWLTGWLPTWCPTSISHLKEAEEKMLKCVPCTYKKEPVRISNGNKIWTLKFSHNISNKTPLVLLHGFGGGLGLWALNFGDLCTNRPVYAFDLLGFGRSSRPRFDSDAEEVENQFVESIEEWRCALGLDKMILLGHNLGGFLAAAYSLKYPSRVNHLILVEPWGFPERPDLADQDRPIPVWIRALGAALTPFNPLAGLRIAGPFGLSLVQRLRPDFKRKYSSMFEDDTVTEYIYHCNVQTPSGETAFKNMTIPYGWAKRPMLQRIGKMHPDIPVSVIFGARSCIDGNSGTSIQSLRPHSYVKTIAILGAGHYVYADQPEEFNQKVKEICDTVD
# rCAG bind conf: small molecules binding CAG repeat RNA – biochemical, fluorescence, confirmation | shares compounds with rCAG binder | r(CAG) RNA repeat, TO-PRO-1 dye displacement fluorescence | inhibition, % at 3 µM | 4,300 compounds, 70% hits | AID 652065, 2013;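 active means inhibition above a per-plate cutoff, the mean inhibition of sample wells plus 3 SD, cut at about 35% in these data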;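 further: loss of TO-PRO-1 fluorescence as compound displaces dye from 1x1 AA loop RNA; 0% = DMSO only wells and 100% = 100 µM mitoxantrone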
# dCAG dye counter: displacement of TO-PRO-1 from CAG DNA duplex, counter-screen for rCAG RNA repeat binder project, biochemical, fluorescence, TO-PRO-1 dye, d(CAG) DNA oligo | inhibition, % at 3 µM | AID 652068, 2013 | 4,300 compounds, 94% hits | d(CAG) DNA oligo TO-PRO-1 dye displacement | shares compounds with rCAG binder;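 active means inhibition above its plate's cutoff, the mean test-well inhibition plus 3 SD, cut at about 4.8% in these data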;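 further: 0% = DNA dye mix with DMSO and 100% = 100 µM mitoxantrone; hits displace the dye from DNA and so lower well fluorescence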
# * hit, by the source's call; nt = no result shown.
SMILES,MBD2 inh,PRMT1 inh,rCAG binder,LEDGF integ inh,UHRF1 MBD2 ctr,ABHD5-PLIN5 inh,rCAG bind conf,dCAG dye counter
CN(C)c1ccc(N=Nc2ccc(S(=O)(=O)O)cc2)c2ccccc12,-14,14,77*,-2,-7,2,59*,24*
O=C(O)CCC(=O)Nc1ccc(-c2nc3ccc(C(=O)c4ccccc4)cc3[nH]2)cc1,-1,-3,45*,4,-1,0,35*,7.9*
Cc1ccc(OCC(=O)Nc2ccc(C(=O)Nc3ccccc3C(=O)O)cc2)cc1C,-2,0,51*,0,-1,3,80*,45*
COC(=O)[C@@]1(OC(C)=O)CC(OC(C)=O)[C@H](OC(C)=O)[C@H](OC(C)=O)C1Br (some centres not stated),8,1,nt,-1,1,nt,nt,nt
COc1cc(/C=C2\SC(=S)N(C(C(=O)O)c3ccccc3)C2=O)ccc1O (configuration not stated),-8,17,43*,-4,-12,-9,33,8.5*
CCC(Sc1ncccc1C(=O)O)C(=O)N1CCCC1 (configuration not stated),-1,-2,43*,-3,0,10,3,0
CC(C)Cn1c(N)c(C(=O)CSc2ccccc2)c(=O)n(C)c1=O,4,4,-6,-1,4,0,nt,nt
O=C(CSc1ccsc1[N+](=O)[O-])Nc1cc(F)ccc1F,2,4,38*,6,14,5,15,11*
C[C@H]1CCC[C@H](O)CC(=O)c2c(O)cc(O)cc2CC(=O)O1,-1,1,2,5,1,nt,nt,nt
CC(=O)Nc1ccc(S(=O)(=O)N2CCC(C(=O)Nc3nccs3)CC2)cc1,2,-3,3,1,-3,3,nt,nt
O=C(C(=O)N1CCC(CNS(=O)(=O)c2ccc(C(F)(F)F)cc2)CC1)c1cc2ccccc2o1,-1,3,5,-6,1,nt,nt,nt
COc1ccccc1Cc1c(-c2ccccc2)nc2c3ccccc3ccn12,5,-3,5,0,5,nt,nt,nt
CCOC(=O)c1sc(NC(=O)C2=COCCO2)c(C#N)c1C,3,12,0,-1,1,-2,nt,nt
CCOc1ccc(CCN2C(=S)N([C@@H](Cc3ccc(O)cc3)CN3CCCC3CN3C(=S)NC[C@@H]3Cc3ccc(O)cc3)C[C@@H]2CC(C)C)cc1 (some centres not stated),-2,1,12,3,-3,8,nt,nt
CCCC1CCC2(CCCN2CCOC(=O)Nc2ccc(OC)cc2)CC1 (configuration not stated),4,-2,nt,-1,2,nt,nt,nt
CCOC(=O)c1ccc(S(=O)(=O)Nc2cc(S(=O)(=O)Nc3ccc(OC)cc3)ccc2O)cc1,-2,0,62*,-4,3,-1,52*,22*
CCCCCCCCN1C(=O)[C@@H](CC(=O)NCc2ccc(C)o2)C[C@@]2(C(=O)OC)C1=C[C@H](COCc1ccccc1)O[C@@H]2C,0,16,7,-1,-3,nt,nt,nt
O=C(NC1CCCCC1)NC1CCN(C(=S)NCc2ccco2)CC1,-5,0,-3,0,0,1,nt,nt
O=C(O)CSC(C(=O)Nc1ccc(Br)cc1)c1ccc(Cl)cc1 (configuration not stated),-3,-1,37*,2,0,0,24,5.4*
CCc1nnc(NS(=O)(=O)c2ccc(NC(=O)c3ccccc3OC)cc2)s1,-3,0,49*,0,3,2,25,6.0*
CCc1oc2ccccc2c1C(=O)c1cc(Br)c(O)c(Br)c1,-4,-5,57*,7,0,-13,63*,17*
C[C@@H]1O[C@@H](n2c3ccc(Cl)cc3c3ccc4c5cc(Cl)ccc5[nH]c4c32)[C@H](O)[C@H](O)[C@H]1O,-1,2,62*,2,1,nt,60*,42*
Cc1cc2cc(C(c3nnnn3Cc3ccco3)N3CCc4ccccc43)c(=O)[nH]c2cc1C (configuration not stated),0,19,18,1,-3,6,nt,nt
CC(C)(C)c1nnc(N/N=C/c2ccccc2O)n(N)c1=O,-1,0,-2,-4,-3,-7,nt,nt
S=C(Nc1ccc(Cl)c(Cl)c1)N1CCCC1,5,2,-2,-5,1,2,nt,nt
SMILES,MBD2 inh,PRMT1 inh,rCAG binder,LEDGF integ inh,UHRF1 MBD2 ctr,ABHD5-PLIN5 inh,rCAG bind conf,dCAG dye counter
O=c1cc(-c2ccc(O)cc2)oc2cc(O)c([C@@H]3O[C@H](CO)[C@@H](O)[C@H](O)[C@H]3O)c(O)c12,1,-5,2,3,-7,-2,nt,nt
Nc1nc(O)c(N=Nc2ccc(S(N)(=O)=O)cc2)c(=O)[nH]1,-3,5,5,-2,-1,nt,nt,nt
O=S1(=O)N[C@@H](Cc2ccccc2)COc2cccc(NCCCN3CCOCC3)c21,0,-1,-1,4,9,nt,nt,nt
Cc1c(C(=O)O)cccc1-c1ccc(C=O)o1,2,4,4,4,12,3,nt,nt
CC(=O)c1cccc(NC(=S)NNC(=O)c2ccc(C)c([N+](=O)[O-])c2)c1,2,-3,41*,0,-6,-3,38*,15*
CC1CC(C)CN(C(=O)c2cccc(S(=O)(=O)Nc3cc(C(F)(F)F)ccc3Cl)c2)C1 (configuration not stated),-3,-1,71*,3,-3,-5,66*,27*
COc1ccc(S[C@]2(C(=O)N3CCN(c4ncccn4)CC3)CC(=O)N(c3ccc(C#N)cc3)[C@@H]2c2ccc(OC)cc2)cc1,-7,4,17,-2,1,nt,nt,nt
CCCCNS(=O)(=O)/C=C/c1ccccc1CCNC(=O)OC(C)(C)C,-1,9,-1,-3,1,nt,nt,nt
CCCOc1ccc(C2C3=C(Nc4nc(N)[nH]c(=O)c42)c2ccccc2C3=O)cc1 (configuration not stated),-5,4,71*,-4,4,0,57*,37*
Cc1cc(N2CCNC[C@@H]2C)ccc1N1CCN(Cc2ccccc2)[C@H](C)C1,-1,0,7,-4,0,nt,nt,nt

# From PubChem
